Assay results taken from the supplement of paper PMC13380429.

tested on: Vero E6 infected with SARS-CoV-2; test: morphology score (similarity to uninfected cells); higher = more like uninfected cells; settings: 24 h

Row | SMILES | morphology score
1 | CCCC(O)C(CC)CO (stereo not given) [2-ethyl-1,3-hexanediol] (0.833333 µM) | -0.095
2 | CCC(NC(C)C)C(O)c1ccc(O)c(O)c1 (stereo not given) [isoetharine] (10 µM) | 0.128
3 | Cn1c(NC[C@@H](N)Cc2ccccc2)nc(-c2ccncc2)c(-c2ccc3ccccc3c2)c1=O (10 µM) | 0.653
4 | Nc1ncnc2c1ncn2C1CCCO1 (stereo not given) (10 µM) | 0.029
5 | COc1cc(NC(=O)c2cccc(-n3cc(NC(=O)Nc4cccc(C)c4)cn3)c2)cc(OC)c1OC (10 µM) | -0.0791
6 | CCN(CC)CCCC(C)Nc1c2ccc(Cl)cc2nc2ccc(OC)cc12 (stereo not given) [mepacrine] (0.833333 µM) | 0.481
7 | CN1CCN(c2cccc(Nc3nc4c(-c5ccc(S(C)(=O)=O)cc5)cccn4n3)c2)CC1 (0.833333 µM) | 0.157
8 | CC(C)C[C@H](CN)CC(=O)O (10 µM) | -0.0821
9 | CC1(C)NC(=O)N(c2ccc([N+](=O)[O-])c(C(F)(F)F)c2)C1=O [nilutamide] (10 µM) | 0.15
10 | OC(CCN1CCCCC1)(c1ccccc1)c1ccccc1 [pridinol] (10 µM) | 0.0166
11 | CCCOc1ccc2[nH]c(NC(=O)OC)nc2c1 [oxibendazole] (10 µM) | -0.158
12 | Cc1onc(-c2ccccc2)c1C(=O)N[C@@H]1C(=O)N2[C@@H]1SC(C)(C)[C@@H]2C(=O)O [oxacillin] (10 µM) | -0.00627
13 | CCCN1CCC[C@@H]2Cc3nc(N)ncc3C[C@H]21 [quinelorane] (10 µM) | 0.13
14 | CC(=O)OCC(=O)NCCCOc1cccc(CN2CCCCC2)c1 [roxatidine-acetate] (10 µM) | 0.0141
15 | O=C(CCCl)NCCc1ccccc1 [fenaclon] (10 µM) | 0.0663
16 | C[C@H]1C[C@@H]2[C@H]([C@@H](O)C[C@@]3(C)[C@H]2CC[C@]3(O)C(=O)COC(=O)CCC(=O)O)[C@@]2(C)C=CC(=O)C=C12 [methylprednisolone-sodium-succinate] (10 µM) | -0.0168
17 | N=C(N)c1ccc(-c2ccc(-c3ccc(C(=N)N)cc3)o2)cc1 [furamidine] (10 µM) | -0.436
18 | CC(CNS(=O)(=O)C(C)C)c1ccc(-c2ccc(C#N)cc2)cc1 (stereo not given) (10 µM) | -0.219
19 | COc1cc2c(cc1OC)[C@@H]1Cc3ccc(OC)c(OC)c3CN1CC2 [rotundine] (10 µM) | 0.0444
20 | COc1ccc2[nH]cc(CCNC(C)=O)c2c1 [melatonin] (10 µM) | 0.0444

Row | SMILES | morphology score
21 | Cc1cc(OCC(=O)O)cc(C)c1Cc1ccc(O)c(C(C)C)c1 [sobetirome] (10 µM) | 0.0763
22 | O=c1ccn([C@@H]2O[C@H](CO)[C@@H](O)[C@H]2O)c(=O)[nH]1 [uridine] (10 µM) | 0.318
23 | COc1ccc(C2(O)CCC(N3CC[C@@H](NC(=O)CNC(=O)c4cccc(C(F)(F)F)c4)C3)CC2)cn1 (stereo not given in full) (10 µM) | -0.0197
24 | c1cnc(N2CCN(Cc3ccc4c(c3)OCO4)CC2)nc1 [piribedil] (10 µM) | 0.0979
25 | Cc1noc(C)c1-c1ccc(-c2cc(C(N)=O)c(NC(N)=O)s2)c(O[C@H]2CCNC2)c1 (10 µM) | 0.0267
26 | COCC(=O)O[C@]1(CCN(C)CCCc2nc3ccccc3[nH]2)CCc2cc(F)ccc2[C@@H]1C(C)C [mibefradil] (10 µM) | 0.79
27 | O=C1CCc2ccc(OCCCCN3CCN(c4cccc(Cl)c4Cl)CC3)cc2N1 [aripiprazole] (10 µM) | -0.0119
28 | Cc1sc(C)c(C(=O)NC2(c3ccc(C(=O)O)cc3)CC2)c1Cc1ccc(C(F)(F)F)cc1 (10 µM) | 0.187
29 | C=C1CC/C=C(\C)CC[C@@H]2[C@@H]1CC2(C)C [g-caryophyllene] (10 µM) | 0.0545
30 | O=C(O)Cc1ccc(OCc2ccccc2)c(Cl)c1 [benzofenac] (10 µM) | -0.114
31 | CC(N)Cc1c[nH]c2ccc(OCc3cccs3)cc12 (stereo not given) (10 µM) | 0.0586
32 | CCc1nc2c(C)nc(C)cc2n1-c1ccc(CCNC(=O)NS(=O)(=O)c2ccc(C)cc2)cc1 [grapiprant] (10 µM) | 0.243
33 | CC(C)(C)C(=O)/C(=N/c1ccc(Cl)cc1)NNc1ccc(Cl)cc1 (10 µM) | -0.145
34 | CCCCCCCC/C=C/CCCCCCCC(=O)OC[C@H]1O[C@@H](n2ccc(N)nc2=O)C(F)(F)[C@@H]1O [gemcitabine-elaidate] (0.833333 µM) | 0.0895
35 | CCC(C)CCCC(=O)N[C@@H](CCN)C(=O)N[C@H](C(=O)N[C@@H](CCN)C(=O)N[C@H]1CCNC(=O)[C@H]([C@@H](C)O)NC(=O)[C@H](CCN)NC(=O)[C@H](CCN)NC(=O)[C@H](CC(C)C)NC(=O)[C@@H](CC(C)C)NC(=O)[C@H](CCN)NC1=O)[C@@H](C)O (stereo not given in full) [colistin] (10 µM) | 0.134
36 | CC(=O)Nc1ccc(C(=O)O)cc1 [acedoben] (10 µM) | 0.0304
37 | COc1cc2ncnc(Nc3ccc(F)c(Cl)c3)c2cc1OCCCN1CCOCC1 [gefitinib] (10 µM) | -0.249
38 | C/C(=C\c1csc(C)n1)[C@@H]1C[C@@H]2O[C@]2(C)CCC[C@H](C)[C@H](O)[C@@H](C)C(=O)C(C)(C)[C@@H](O)CC(=O)N1 [ixabepilone] (10 µM) | -0.0812
39 | O=C(Nc1ccc(S(=O)(=O)C(F)(F)F)cc1)C1=CCN(c2ncccc2C(F)(F)F)CC1 (10 µM) | 0.135
40 | CC(=O)NCCCS(=O)(=O)O [acamprosate] (10 µM) | 0.0831
